Results reported in PubChem BioAssay (NCI).
Compounds without any hit were thinned out: in the full panel of roughly 79,000, 15% have a hit. Values without a mark were called inactive. Activity calls are given as the source filed them. Rule as the data show it: active = growth inhibition above about 70%; inactive = the rest.

Experiment: NCI Yeast Anticancer Drug Screen. Data for the wt2 strain (AID 169);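 also: 0% = growth of vehicle-treated yeast cultures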
Conditions: S. cerevisiae wt2 strain growth inhibition, hits give high values
Procedure: Growth inhibition of yeast strains with defined genetic alterations is measured as a screen for potential anti-cancer activity. Selected strains with alterations in DNA damage repair or cell cycle control were exposed to compounds and growth inhibition was measured relative to vehicle treated controls. The strain used in this assay is wt2

Q: Which growth inhibition (at 1.2 µM) does the source give for `Cc1[nH]nc(C(F)(F)F)c1N=NN(C)C` here?
A: Its growth inhibition is -1%.

Q: And the growth inhibition (at 3.7 µM)?
A: The growth inhibition was 49%.

Q: And the growth inhibition (at 11.0 µM)?
A: The growth inhibition was 51%.

Q: And the growth inhibition (at 33.0 µM)?
A: Its growth inhibition is 99% (active).

Q: And the growth inhibition (at 100.0 µM)?
A: The growth inhibition was 99% (active).

Q: Which growth inhibition (at 1.2 µM) does the source give for `Oc1ccc(Br)cc1C=Nc1cccc(C(F)(F)F)c1` here?
A: Its growth inhibition is -1%.

Q: And the growth inhibition (at 3.7 µM)?
A: Its growth inhibition is -1%.

Q: What about the growth inhibition (at 11.0 µM) of the same compound?
A: Its growth inhibition is 0%.

Q: And the growth inhibition (at 33.0 µM)?
A: Its growth inhibition is 10%.

Q: What about the growth inhibition (at 100.0 µM) of the same compound?
A: Its growth inhibition is 65%.

Q: For `Nc1ccc2ncc(Nc3ccc(Cl)c(Cl)c3)nc2c1`, which growth inhibition (at 1.2 µM) is on record?
A: The growth inhibition was -15%.

Q: And the growth inhibition (at 3.7 µM)?
A: Its growth inhibition is 0%.

Q: And the growth inhibition (at 11.0 µM)?
A: The growth inhibition was 57%.

Q: And the growth inhibition (at 33.0 µM)?
A: Its growth inhibition is 97% (active).

Q: And the growth inhibition (at 100.0 µM)?
A: The growth inhibition was 97% (active).

Q: Which results are given for `CCOC(=O)/C(O)=C(/C=N/C(=S)Nc1c(CC)cccc1CC)C(=O)OCC`?
A: growth inhibition (at 1.2 µM): -7%; growth inhibition (at 3.7 µM): -6%; growth inhibition (at 11.0 µM): -1%; growth inhibition (at 33.0 µM): 23%; growth inhibition (at 100.0 µM): 40%

Q: For `O=CC(=C(I)I)c1ccccc1`, which growth inhibition (at 1.2 µM) is on record?
A: The growth inhibition was 4%.

Q: And the growth inhibition (at 3.7 µM)?
A: The growth inhibition was 5%.

Q: What about the growth inhibition (at 11.0 µM) of the same compound?
A: The growth inhibition was 38%.

Q: What about the growth inhibition (at 33.0 µM) of the same compound?
A: Its growth inhibition is 99% (active).

Q: And the growth inhibition (at 100.0 µM)?
A: The growth inhibition was 99% (active).

Q: What does the source list for `Clc1ccc(C(c2ccc(Cl)cc2)N2CCNCC2)cc1`?
A: growth inhibition (at 1.2 µM): -3%; growth inhibition (at 3.7 µM): -2%; growth inhibition (at 11.0 µM): -81%; growth inhibition (at 33.0 µM): 46%; growth inhibition (at 100.0 µM): 99% (active)

Q: Which results are given for `CCOC(=O)c1sc2[n+](c1C)C(=O)/C(=C/c1cc(OC)c(OC)c(OC)c1)S2`?
A: growth inhibition (at 1.2 µM): 2%; growth inhibition (at 3.7 µM): 3%; growth inhibition (at 11.0 µM): 47%; growth inhibition (at 33.0 µM): 85% (active); growth inhibition (at 100.0 µM): 95% (active)

Q: For `O=Cn1c2ccccc2c2ccccc21`, which growth inhibition (at 1.2 µM) is on record?
A: Its growth inhibition is -12%.

Q: What about the growth inhibition (at 3.7 µM) of the same compound?
A: The growth inhibition was -21%.

Q: What about the growth inhibition (at 11.0 µM) of the same compound?
A: The growth inhibition was -7%.

Q: What about the growth inhibition (at 33.0 µM) of the same compound?
A: The growth inhibition was -18%.

Q: What about the growth inhibition (at 100.0 µM) of the same compound?
A: Its growth inhibition is 46%.
